D2 antagonist: D2 dopamine receptor (human) antagonism | P14416 | HEK293 TREx D2 cells, calcium flux, dopamine EC80 | inhibition, % at 10 µM | 340,000 compounds, 2% hits | AID 485344; in the data active means inhibition above about 30%; inactive means below that, where a call was filed; further: 0% is about no effect
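Tetracycline-induced HEK293 TREx cells expressing D2 receptor forced-coupled to calcium signalling, loaded with no-wash calcium dye. Compounds added and calcium flux read 180 s, then dopamine added at EC80 and read a further 180 s.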
B2AR arrestin: beta2AR (human) beta-arrestin recruitment activity; P07550; beta-arrestin recruitment to beta2AR, cell-based reporter; Potency, µM (top dose mostly 46.1 µM), inactives show at the top dose activation, usual class: activators; 330,000 compounds, 0.02% hits; active means well fitted activation curve with a large enough effect; inconclusive means small, poorly fitted or top-dose-only effect;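 further: potency means the concentration at half of the fitted maximal effect; 0% = DMSO controls and full agonism = EC100 isoproterenol or metaproterenol; nearly all actives have a fitted effect of over 65% in size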
Target sequence (P07550 whole entry, looked up): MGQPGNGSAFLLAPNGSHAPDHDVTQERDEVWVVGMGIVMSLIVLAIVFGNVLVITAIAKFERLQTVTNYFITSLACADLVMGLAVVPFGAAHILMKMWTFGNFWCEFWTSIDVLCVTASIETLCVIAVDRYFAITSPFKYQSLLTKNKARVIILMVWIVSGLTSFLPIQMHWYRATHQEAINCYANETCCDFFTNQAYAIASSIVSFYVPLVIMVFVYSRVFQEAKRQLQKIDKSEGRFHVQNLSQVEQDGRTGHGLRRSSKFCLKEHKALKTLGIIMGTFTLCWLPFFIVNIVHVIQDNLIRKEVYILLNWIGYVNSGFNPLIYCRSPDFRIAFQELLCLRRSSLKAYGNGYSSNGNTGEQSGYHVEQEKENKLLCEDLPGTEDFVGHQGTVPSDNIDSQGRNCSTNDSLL
D2 ag-1: activates the human D2 dopamine receptor; P14416; HEK293 T-REx D2 cells, calcium flux agonist mode; activation, % at 2 µM; 340,000 compounds, 0.53% hits; AID 485358;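 active means activation over 3 SD above normal in the single-dose calcium agonist read, cut at about 30% in these data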; further: 0% is about no effect
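Tetracycline-induced HEK293 Trex cells with D2 receptor force-coupled to calcium signaling, plated overnight at 30 C and loaded with no-wash calcium dye. Calcium flux read kinetically for 180 s after compound addition; responses flag agonists.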
D2 ag-2: human D2 receptor agonism in beta-arrestin assay; DiscoveRx PathHunter D2 beta-arrestin, luminescence, 90 min; 100% = 57 uM dopamine signal; activation, % (no concentration beside the values); 360,000 compounds, 0.084% hits; in the data active means activation above about 40%; inconclusive means between about 15% and that limit
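Agonist mode: compounds alone added to overnight-plated D2 PathHunter cells for 90 min at 37 C, with 57 uM final dopamine (EC100) defining full response. Beta-arrestin recruitment detected by chemiluminescent reagent, read after 1 h at ambient temperature.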
D2 PAM-1: positive allosteric modulators of human D2 dopamine receptor. 360,000 compounds, 0.23% hits. potentiation, % (concentration not given with the values). DiscoveRx D2 beta-arrestin cells, luminescence, 90 min; 100% = 57 uM dopamine signal. P14416. AID 624464; in the data active means potentiation above about 50%; inconclusive means mostly about 30% to 49%
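PathHunter beta-arrestin assay in DiscoveRx D2 cells. Compounds were added with an EC20 of dopamine (50 nM final) for 90 min at 37 deg C. Luminescence was read 1 h after detection reagent, with 57 uM dopamine as the EC100 control.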
D2 PAM-2: D2 dopamine receptor (human) potentiation; P14416; HEK293 T-REx D2, calcium flux, EC20 dopamine potentiation; potentiation, % at 10 µM; 340,000 compounds, 0.34% hits;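 active means potentiation over 3 SD above the plate norm, cut at about 30% in these data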; further: 0% is about no effect
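Primary screen. Calcium kinetics in induced HEK293 T-REx D2 cells: compound pre-addition 180 s, EC20 dopamine, 180 s more.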
Starred values were filed as active, the others as inactive; ? = inconclusive; nt = no result given. Only some compounds are listed: those with a hit (about 2.4% of all), similar ones and a draw of the others.

SMILES | D2 antagonist | B2AR arrestin | D2 ag-1 | D2 ag-2 | D2 PAM-1 | D2 PAM-2
N/C(Cc1ccc(Cl)cc1)=N\OC(=O)c1cccc2ccccc12 | -7 | 0% | 2 | ? | 86* | -9
COc1ccc(C(CNC(=O)c2cc(F)c(F)c(F)c2F)N2CCOCC2)cc1 (centres undefined) | 40* | 0% | -1 | -3 | -11 | -5
Cc1ccc(-c2nc(N3CCCC(C)C3)c3ccccc3n2)cc1 (centres undefined) | nt | nt | nt | nt | nt | 16
COc1ccc(C(C)(C)NC(=O)C2CCC(=O)N(CCCN3CCCC3=O)C2)cc1 (centres undefined) | 33* | 0% | 0 | -2 | -9 | -13
CN(C)CCC=C1c2ccccc2C=Cc2ccccc21 | 49* | 0% | 0 | 5 | -28 | -17
CCN(C(=O)c1ccc(Br)o1)C1CCS(=O)(=O)C1 (centres undefined) | -6 | 0% | -1 | 12 | -7 | 20
S=C(NCC1CCCO1)Nc1cccc(Cl)c1 (centres undefined) | 1 | -1% | 0 | -2 | -32 | 11
CN1CCN(S(=O)(=O)c2cccc(C(=O)Oc3ccc(C(C)(C)C)cc3)c2)CC1 | 34* | 0% | 1 | -1 | -7 | 5
CCC(CC)C(=O)Nc1nnc(S(=O)(=O)N2CCCCCC2)s1 | 32* | 0% | 0 | 0 | 0 | -13
COc1cc(C(=O)O/N=C2\C=CC(=O)C=C2C)cc(OC)c1OC | 50* | -1% | 1 | 1 | 0 | 6
COc1ccc(OC)c(C2C(C(=O)c3cccs3)=C(O)C(=O)N2c2cc(C)on2)c1 (centres undefined) | 14 | 0% | -2 | -1 | -10 | 8
CC[C@]12c3[nH]c4ccc(OC)cc4c3CCN1C(=O)C(CC(=O)NCCC1=CCCCC1)C[C@@H]2C(=O)N1CCN(C(=O)C2CC2)CC1 (some centres undefined) | nt | -1% | nt | -1 | -5 | nt
CCc1ccccc1NC1Nc2cc(C)nn2S1 (centres undefined) | 8 | 0% | 0 | -4 | -8 | 56*
COc1ccc(N(CC(=O)Nc2c(C)n(C)n(-c3ccccc3)c2=O)S(=O)(=O)c2ccc(C)cc2)cc1OC | 35* | 0% | 2 | -2 | -2 | 8
Cc1ccc(S(=O)(=O)N2CCCN(Cc3nc4ccccc4c(=O)[nH]3)CC2)cc1 | 7 | 0% | 0 | 1 | 3 | 3
CCCCN(C)C(=O)c1cccc(OC2CCN(CC(C)(C)C)CC2)c1 | 67* | 0% | 1 | 0 | -2 | -1
Cc1ccc(CNC(=O)c2cc3c(s2)CN(Cc2ccccc2)C3)cc1 | 39* | 0% | 0 | -1 | -14 | -13
O=C(Nc1ccc(Cl)cc1)Nc1ccon1 | 1 | -1% | 1 | 9 | -4 | -16
COc1ccc(S(=O)(=O)O/N=C2\CCCc3ccccc32)cc1 | -8 | 0% | 0 | 2 | 22 | 4
COc1ccc(C(CNC(=O)c2ccc(-c3ccccc3Cl)o2)N2CCOCC2)cc1 (centres undefined) | 66* | 0% | 1 | -4 | -40 | -39
O=C(CSc1nccc(=O)[nH]1)Nc1ccc(S(=O)(=O)N2CCOCC2)cc1 | 31* | 0% | 0 | -1 | -2 | 5
COc1ccccc1N1CCN(CC(=O)c2c[nH]c3ccccc23)CC1 | 63* | 0% | -1 | 0 | -17 | -25
CN1/C(=C\C=C2/SC(=S)N(CC(=O)O)C2=O)C(C)(C)c2ccccc21 | 12 | 0% | 97* | -10 | -27 | -8
COC(C[C@H](O)CC(=O)[C@H](C)OCc1ccccc1)OC | 18 | 1% | 0 | -5 | -5 | -4
O=C(c1cc2ccccc2o1)N1CCN(Cc2ccc3c(c2)OCO3)CC1 | 78* | 0% | -1 | -1 | -33 | -19
SMILES | D2 antagonist | B2AR arrestin | D2 ag-1 | D2 ag-2 | D2 PAM-1 | D2 PAM-2
Cc1ccc(S(=O)(=O)N(C)C)cc1NC(=S)NCc1ccco1 | 40* | 0% | 0 | -4 | -43 | nt
O=C(NCc1ccccc1CN1CCCC1)c1cc2cc(Cl)ccc2o1 | 40* | 0% | 0 | 5 | -3 | -19
c1ccc(C(c2ccccc2)N2CCN(Cc3nc(-c4cnccn4)no3)CC2)cc1 | -11 | 0% | 0 | -2 | -9 | -4
COc1ccc(OC)c(N2C(=O)CC(Cc3ccc(C)cc3)C2=O)c1 (centres undefined) | -2 | 0% | -1 | 0 | 3 | 35*
COC(=O)c1ccc(OC(=O)CN2C(=O)c3ccccc3C2=O)cc1 | -10 | -3% | 0 | 3 | 75* | -4
COc1ccc(CN2CCN(Cc3c[nH]c4ccccc34)CC2)cc1OC | nt | nt | nt | -3 | -28 | nt
O=C(Cn1nc([N+](=O)[O-])nc1Br)NC(c1ccccc1)c1ccccc1 | 7 | 0% | -1 | 5 | 58* | 5
CCN1C(=O)[C@H]2[C@@H](c3ccc(C)cc3)N3C(=O)N(c4ccccc4)C(=O)[C@@]3(Cc3ccc(Cl)cc3)[C@H]2C1=O | 4 | -1% | 2 | -1 | -72 | 5
Cc1ccccc1N(CC(N)=O)S(C)(=O)=O | -1 | 0% | 1 | 1 | -13 | 4
CCN(CC)S(=O)(=O)c1ccc(-n2cnc3cc(C)c(C)cc32)nc1 | -10 | 0% | 1 | -1 | -10 | 38*
COc1cccc(C(=O)NCCCNC(=O)c2cccc(OC)c2)c1 | 3 | 0% | -1 | -3 | -3 | 6
CCn1c(=O)c2ccccc2n(CC(=O)NC2CCCCC2)c1=O | 42* | 0% | 1 | 0 | 0 | -1
CN1CCN(S(=O)(=O)c2cc([N+](=O)[O-])ccc2Cl)CC1 | 3 | 0% | 0 | 4 | 28 | 1
O=C(N/N=C/c1ccccc1C(=O)O)c1cccc(S(=O)(=O)N2CCOCC2)c1 | -11 | 0% | 1 | -1 | 1 | 5
NC(=O)c1ccc(C(=O)c2ccc([N+](=O)[O-])cc2)cc1 | -1 | -1% | 0 | 5 | 62* | -9
CCOc1ccc(S(=O)(=O)Nc2cccc(C(=O)N3CCN(c4ccccc4O)CC3)c2)cc1 | -7 | 0% | 5 | 5 | 2 | 6
Cc1ccc(-c2cc(C(=O)Nc3cc(C)on3)c3ccccc3n2)cc1 | 1 | 0% | 0 | 0 | -7 | 16
CCOC(=O)c1ccc(NC(C)=O)c([N+](=O)[O-])c1 | 15 | 0% | 1 | 5 | 1 | 3
CC1CCC(NC(=O)CCCn2sc3ccccc3c2=O)CC1 (centres undefined) | 39* | -1% | -1 | -4 | -15 | -2
O=C(Nc1nnc(SCc2ccc(F)cc2)s1)c1cnccn1 | 33* | 0% | 1 | -3 | -12 | 1

Compound activity (PubChem)
